Experimental findings from PubChem BioAssay are described below.

A number with no mark means an inactive call.

The nature of the test: optical density shifts of acrAB sulA E. coli – strain DRC41, OD650, 48 h, E. coli filamentation inducer project, primary screen (AID 1152).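 Also: E. coli MC1000 strain DRC41 lacking acrAB efflux pump and sulA.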 The following applies: higher = more signal, called active from +8 up or from −8 down.
For the compound `COC(=O)[C@@]1(Cc2ccc(OC)cc2)[C@H]2c3cc(C(=O)N(C)C)n(Cc4ccc(C)o4)c3C[C@H]2CN1C(=O)c1ccccc1`, the z-score is -0.155.

For `CCCCCN1CC=CC23O[C@@H]4/C=C\CCC(C)OC(=O)C4[C@H]2C(=O)N(C(CO)C(C)C)[C@@H]3C1=O` (stereo partly drawn), the z-score is 1.66.

For the compound `CCOC(=O)C[C@H]1[C@H](OC(=O)c2ccccc2-c2ccccc2)[C@@H](NC(=O)c2ccc3ccccc3n2)c2cc(OCCCO)ccc2N1C(=O)Cc1ccc(OC)cc1`, the z-score was -0.783.

In the case of `O=C1OCCC/C=C\[C@H]2OC34C=CCN(c5ccc6ccccc6c5)C(=O)[C@H]3N(CCO)C(=O)[C@@H]4C12` (stereo partly drawn), the z-score was -0.067.

Regarding `O=C1N(Cc2ccccc2)c2ccccc2C[C@]12N=C(c1ccc(OCCCO)cc1)O[C@@H]2c1ccccc1`, the z-score is -0.522.

On to `O[C@@H](Cc1ccccc1)[C@@H](/C=C/C1CC1)N(CC#Cc1ccccc1)Cc1ccccc1Br`, for which the z-score is 0.241.

`O=C(C1N=C(c2ccc(OCCCO)cc2)N(c2ccccc2)O1)N1CCCCC1` (stereo not drawn): the z-score is 0.666.

`CC(C)[Si]1(C(C)C)OCc2cc(-c3ccc(-c4ccc(Cl)c(Cl)c4)o3)nc(-c3ccccc3)c21`: the z-score is -0.618.

In the case of `COc1ccc([Si](C)(C)[C@@H]2[C@@H](CCO)O[C@]3(C(=O)N(Cc4ccccc4)c4ccc(NC(=O)[C@H](C)O)cc43)[C@H]2C)cc1`, the z-score is 0.573.

With `COc1cc(NN2C(C(O)c3ccc(N(C)C)cc3)C=CC3C(=O)N(c4ccccc4)C(=O)C32)cc(OC)c1OC` (stereo not drawn), the z-score is -2.71.

With `Cn1cccc1C(O)C1C=CC2C(=O)N(c3ccccc3)C(=O)C2N1Nc1ccccc1` (stereo not drawn), the z-score is -0.548.

For `CCOC(=O)C=Cc1cccc(C)c1O`, the z-score is -0.718.

For the compound `COC(=O)C1=CC(CCCO)=CC(c2cccs2)N(Cc2cccc(OC(F)(F)F)c2)C=C1C(=O)OC` (stereo not drawn), the z-score was -0.504.

In the case of `[N-]=[N+]=Nc1ccccc1[C@@H]1OC(c2ccc(OCCCO)cc2)=N[C@]1(Cc1ccccc1)C(=O)N1CCCCC1`, the z-score is 0.227.

Take `C=CCNC(=O)[C@@H]1[C@H]2C(=O)O[C@H](c3ccccc3)[C@H](c3ccccc3)N2[C@H](c2ccc(O)cc2)[C@@]12C(=O)N(C(=O)OCCOC)c1ccc(C#CC3=CCCCC3)cc12`: the z-score is -1.1.

Take `CCOC(=O)C[C@H]1[C@H](OC(=O)c2cc3ccccc3oc2=O)[C@@H](NC(=O)CC(C)C)c2cc(OCCCO)ccc2N1C(=O)c1ccc2ccccc2n1`: the z-score is -0.618.

With `NCCCCCNC(=O)[C@@H]1C[C@@H]2C(=O)N[C@@H](CCCCN)C(=O)N2[C@@H]1c1ccc(O)cc1`, the z-score was -0.175.

In the case of `CC(C)C(CO)N1C(=O)[C@@H]2C3C(=O)OCCC/C=C\[C@H]3OC23C=CCN(Cn2nnc4ccccc42)C(=O)[C@@H]13` (stereo partly drawn), the z-score is 0.302.

As to `[N-]=[N+]=NCc1ccccc1C[C@@]1(C(N)=O)N=C(c2ccc(OCCCO)cc2)O[C@@H]1c1ccccc1`, the z-score was -1.25.

Turning to `CCOC(=O)C[C@H]1[C@H](OC(=O)c2ccc(C(=O)c3ccccc3)cc2)[C@@H](NC(=O)CC(C)C)c2cc(OCCCO)ccc2N1C(=O)c1ccccc1`, the z-score was -0.804.

Take `CC(C)[Si](C#C[Si](C(C)C)(C(C)C)C(C)C)(O[C@H](c1ccccc1)c1cn(Cc2ccccc2)nn1)C(C)C`: the z-score is 1.25.

As for `COC(=O)C/C=C/C[C@]1(O)C(=O)N(C)c2ccccc21`, the z-score is 2.8.

`CN1C(=O)C2C=CC(C(O)c3cccn3C)N(Nc3ccc([N+](=O)[O-])cc3[N+](=O)[O-])C2C1=O` (stereo not drawn): the z-score is -0.824.

Take `C=CCN1Cc2ccccc2[C@@H]2OC(c3ccc(OCCCO)cc3)=N[C@]2(CC=C)C1=O`: the z-score was 0.408.

Take `CCCC=C(CCC)[C@@H](NP(=O)(c1ccccc1)c1ccccc1)c1ccc(-c2ccccc2)cc1`: the z-score was -1.61.

Consider `C=C(COC)C(=O)CC[C@@H](OC(C)=O)c1cccc(OCCO)c1`, for which the z-score was 0.0328.

Regarding `CCOC(=O)C1=CC[C@@H](c2ccccc2F)N(S(=O)(=O)c2ccc(C)cc2)[C@H]1c1ccccc1`, the z-score was -1.33.

In the case of `O=C1O[C@H](c2ccccc2)[C@H](c2ccccc2)N2[C@H]1[C@@H](C(=O)O)[C@]1(C(=O)Nc3ccc(C#CCCO)cc31)[C@H]2c1ccccc1OCCO`, the z-score was -0.443.
